Compound activity as filed in PubChem.
GRK2 aptamer HTS: compounds blocking aptamer binding on GRK2 – biochemical, human GRK2, bead flow cytometry, HTS, primary screen. FAM-aptamer displacement from GRK2. Beta-adrenergic receptor kinase 1 (Homo sapiens), P25098. inhibition of aptamer binding, % at 10 µM. 330,000 compounds, 0.59% hits. AID 488847, 2010;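 active = inhibition of aptamer binding above 40%, roughly 3 SD of noise, on plates passing a quality check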;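 also: median bead fluorescence of bound FAM aptamer so fluorescent compounds give negative values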
APOBEC3A inh: APOBEC3A ssDNA deaminase inhibitors, primary screen, selectivity assay for APOBEC3G inhibitor project, biochemical, FAM/TAMRA oligo cleavage fluorescence | inhibition, % at 20 µM | recombinant A3A, FAM/TAMRA ssDNA deamination fluorescence | 330,000 compounds, 0.41% hits | AID 493011, 2011;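 active = at least 40% inhibition at 20 µM here, with at most 30% in a related deaminase screen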
VLA-4 inh: inhibition in human VLA-4 binding assay, primary screen, VLA-4 allosteric modulator project, MLPCN library, flow cytometry, VLA-4 expressing cells | ligand binding flow cytometry | AID 2557, 2010 | Integrin alpha-4 (Homo sapiens), P13612 | inhibition, % (about 7 µM as worked out from the volumes in the protocol) | 330,000 compounds, 0.2% hits; in the data active = inhibition above about 50%
Target sequence (P13612 whole entry, looked up): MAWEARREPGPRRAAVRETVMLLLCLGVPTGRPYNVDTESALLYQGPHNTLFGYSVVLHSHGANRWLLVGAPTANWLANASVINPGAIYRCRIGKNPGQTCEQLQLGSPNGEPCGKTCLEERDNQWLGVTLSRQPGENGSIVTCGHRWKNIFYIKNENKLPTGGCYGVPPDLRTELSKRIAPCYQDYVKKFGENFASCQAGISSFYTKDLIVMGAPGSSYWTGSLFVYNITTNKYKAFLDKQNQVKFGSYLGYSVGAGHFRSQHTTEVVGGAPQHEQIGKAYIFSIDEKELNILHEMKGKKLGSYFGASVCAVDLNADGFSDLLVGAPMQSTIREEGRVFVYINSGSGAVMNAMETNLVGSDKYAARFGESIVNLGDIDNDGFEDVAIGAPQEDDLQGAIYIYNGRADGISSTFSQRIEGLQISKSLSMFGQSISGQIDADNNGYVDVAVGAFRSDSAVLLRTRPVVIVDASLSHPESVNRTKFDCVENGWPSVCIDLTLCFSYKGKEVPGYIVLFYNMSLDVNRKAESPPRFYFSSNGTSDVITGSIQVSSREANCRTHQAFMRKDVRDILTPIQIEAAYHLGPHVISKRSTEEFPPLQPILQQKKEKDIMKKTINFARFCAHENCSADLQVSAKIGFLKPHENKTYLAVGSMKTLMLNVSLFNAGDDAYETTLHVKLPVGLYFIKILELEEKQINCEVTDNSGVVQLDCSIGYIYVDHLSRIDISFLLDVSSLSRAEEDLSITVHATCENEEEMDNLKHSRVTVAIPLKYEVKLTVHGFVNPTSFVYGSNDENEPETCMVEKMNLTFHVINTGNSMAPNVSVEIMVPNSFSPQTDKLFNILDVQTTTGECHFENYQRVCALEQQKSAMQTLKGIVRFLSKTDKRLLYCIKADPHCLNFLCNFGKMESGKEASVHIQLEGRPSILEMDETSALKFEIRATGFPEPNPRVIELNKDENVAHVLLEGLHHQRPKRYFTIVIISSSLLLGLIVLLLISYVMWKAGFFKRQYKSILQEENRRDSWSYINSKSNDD
APOBEC3G inh: APOBEC3G DNA deaminase inhibitors, primary screen, biochemical, fluorescence, single-stranded DNA substrate, uHTS. DNA dC->dU-editing enzyme APOBEC-3G (Homo sapiens), Q9HC16. recombinant A3G, ssDNA deamination FAM/TAMRA fluorescence. inhibition, % at 20 µM. 330,000 compounds, 0.28% hits;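 active = inhibition of at least 40% at 20 µM, with no more than 30% in the related APOBEC3A deaminase screen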
VLA-4 mod pick: retest of VLA-4 allosteric modulators, confirmation, cell-based, cherry-picked plates, U937, HUTS-21 LIBS antibody; inhibition, % at 6.7 µM; AID 2813, 2010; 1,300 compounds, 2% hits; shares compounds with VLA-4 inh; U937 cells, HUTS-21 LIBS mAb binding, flow cytometry; LDV ligand present at threefold Kd; in the data active = inhibition above about 40%
A number is an active result; i = inactive; nt = not tested or not shown. A selection: hits, their analogues and other compounds. The true share with any hit is near 1.4%.

SMILES	GRK2 aptamer HTS	APOBEC3A inh	VLA-4 inh	APOBEC3G inh	VLA-4 mod pick
CCC(=O)Nc1ccc2ccccc2c1	i	i	i	i	i
COc1ccc(C(=O)/C=C2\Sc3ccccc3N2C)cc1	i	i	i	i	nt
CCc1ccc(OCc2nnc(SCC(=O)Nc3cccc(C(=O)N4CCOCC4)c3)o2)cc1	i	i	i	i	i
Cc1noc(C)c1NC(=O)N(C)C[C@H]1Oc2c(NC(=O)C3CC3)cccc2C(=O)N([C@H](C)CO)C[C@@H]1C	i	i	i	i	nt
CCN1C(=NCc2cccc(Cl)c2)N[C@@H](c2cccc(F)c2)C(C(=O)OC)=C1C	i	i	i	i	nt
COc1ccc(-c2nc3ccccc3c(=O)n2N)cc1	i	i	i	i	nt
Cc1cccc(NC(=O)CSc2nccn2Cc2ccco2)c1	i	i	i	i	nt
COc1cccc(-n2c(Cc3cc(=O)[nH]c(=O)[nH]3)nnc2SCC(=O)N2CCCCC2)c1	i	i	i	i	i
O=[N+]([O-])c1ccc(CCn2ccnc2)cc1	i	i	i	i	i
CCCCOc1ncnc2c1[nH]c1ccc(C)cc12	i	i	i	i	i
CNCCCNC(=O)c1ccc(/C=N/O)nc1	i	i	i	i	nt
O=C(Nc1cccc([N+](=O)[O-])c1)c1cc(S(=O)(=O)Nc2ccccn2)ccc1Cl	i	i	i	i	nt
CC(C)C(NC(=O)c1ccccc1)c1nnc(SCC(=O)Nc2nccs2)n1C (stereo not drawn)	i	i	57.9	i	i
O=C(NCCc1ccc(Cl)cc1)C1CCN(c2cnccn2)CC1	i	i	i	i	nt
O=C(Cc1ccccc1Cl)Nc1cccc(S(=O)(=O)N2CCOCC2)c1	i	i	i	i	nt
Cn1c2ccc(F)cc2c2ncn(Cc3ccco3)c(=O)c21	i	i	nt	i	nt
Nn1c(SCC(=O)Nc2ccc3c(c2)OCO3)nnc1C(F)(F)F	i	i	i	i	nt
Cc1ccc(NC(=O)CSc2nc3ccccc3nc2N2CCCC2)cc1	i	i	i	i	nt
CC(=O)Nc1ccc(NC(=O)c2cc(S(=O)(=O)N3CCCCC3)ccc2N2CCOCC2)cc1	nt	nt	nt	nt	i
O=C(NCC1CCCO1)C1CCN(S(=O)(=O)c2ccc(Br)cc2)CC1 (stereo not drawn)	i	i	i	i	nt
O=C1/C(=C\c2ccco2)SC(=S)N1C1CCCCC1	i	i	i	i	nt
O=C(CN1CCCCC1)N1N=C(c2cccs2)CC1c1cccs1 (stereo not drawn)	i	i	i	i	i
CCc1cc(C(=O)O)c(NC(=O)C(c2ccccc2)c2ccccc2)s1	i	i	90.2	i	i
C=CCc1cccc(C=Nc2ccc(Br)cc2)c1O	i	i	i	i	nt
CC(C)NS(=O)(=O)c1ccc(CCC(=O)N2CCc3ccccc3C2)cc1	i	i	i	i	nt
SMILES	GRK2 aptamer HTS	APOBEC3A inh	VLA-4 inh	APOBEC3G inh	VLA-4 mod pick
O=C(Nc1ccc(F)cc1)NC1(C(=O)NCc2ccco2)CCCCC1	i	i	51.9	i	i
CCC(=O)N(Cc1cc2cc(OC)ccc2[nH]c1=O)c1ccc(C)cc1	nt	i	i	i	nt
COc1ccc(NC(=O)CN(C)C(=O)c2cc3c(s2)CCCCC3)cc1	i	i	i	i	nt
CN(C)CCOc1ccc(-c2c(-c3ccsc3)sc3ccccc23)cc1	i	i	i	i	nt
COc1ccc(C(=O)OC(C)C(=O)NC(C)CCc2ccccc2)cc1OC (stereo not drawn)	i	i	i	i	i
O=C(O)C1CC(=O)N(c2ccc(OCc3ccccc3)cc2)C1 (stereo not drawn)	i	i	i	i	nt
CCOc1ccc(C(=O)CC(C(=O)O)N2CCN(Cc3ccccc3)CC2)cc1 (stereo not drawn)	i	i	i	i	nt
Cc1ccc(S(=O)(=O)NCCN(CCNS(=O)(=O)c2ccc(C)cc2)S(C)(=O)=O)cc1	i	i	i	i	nt
CCCCOC(=O)/C(=C/C=C/c1ccccc1)NC(=O)c1ccccc1	i	i	i	i	nt
Cc1nc(NC(=O)COC(=O)C(NC(=O)c2ccco2)C(C)C)c(Cl)cc1Cl (stereo not drawn)	i	i	52	i	i
CCOc1ccc(S(=O)(=O)N2CCN(Cc3ccco3)CC2)cc1	i	i	i	i	nt
O=C(NCCCn1ccnc1)C(=O)NCC(c1cccnc1)N1CCN(c2ccccc2)CC1 (stereo not drawn)	i	i	57	i	i
Cc1cccc(/C=N/n2c(-c3ccco3)n[nH]c2=S)c1	i	i	i	i	nt
Cc1c(Cl)cccc1NC(=O)c1cc(-c2ccco2)on1	i	i	i	i	nt
Cc1cccc(OCCC(=O)Nc2ccc(N3CCOCC3)cc2N2CCOCC2)c1	i	i	50	i	i
CCNC(=S)Nc1cc(OCC)c(N2CCOCC2)cc1OCC	i	i	i	i	i
Cc1oc(-c2ccc(Cl)cc2)nc1CN1CCC(C(=O)NCc2cccnc2)CC1	i	i	i	i	nt
CC(C)(C)NC(=O)N1c2ccccc2Sc2ccccc21	nt	i	54.4	i	i
O=C1Nc2ccccc2O/C1=C\c1c(F)cccc1Cl	i	i	i	i	i
CCOc1ncccc1C(=O)Nc1cccc(-c2nnc3n2CCCCC3)c1	i	i	68	i	i
COCCNC(=O)/C(C#N)=C/c1ccc(SC)cc1	i	i	i	i	nt
CC(C)(C)c1nnc(NC(=O)NS(=O)(=O)c2ccccc2)s1	i	i	73.4	i	i
Cc1nn(C)c(C)c1CNC(=O)Nc1ccc2c(c1)OCO2	i	i	125	i	i
c1ccc(-c2nc(N3CCCCCC3)c3ccccc3n2)nc1	i	i	i	i	nt
COc1ccc(-c2nc(CSCC(=O)NCCCN3CCCC3=O)c(C)o2)cc1	i	i	i	i	nt
SMILES	GRK2 aptamer HTS	APOBEC3A inh	VLA-4 inh	APOBEC3G inh	VLA-4 mod pick
CCOC(=O)C/C(C)=N/NC(=O)c1cccs1	i	i	i	i	nt
O=C(O)C1CN(c2nc(Cl)ccc2[N+](=O)[O-])C1	i	i	i	i	nt
COc1ccccc1NNC(=O)C(O)(c1ccccc1OC)c1ccccc1OC	i	i	i	i	nt
COc1ccc(C)cc1NC(=O)c1ccc(S(=O)(=O)N2CCCCC2)cc1	i	i	i	i	nt
COc1ccc(C)cc1NC(=O)c1cc(S(=O)(=O)N2CCCCC2)ccc1N1CCOCC1	i	i	i	i	i
CC(C)(C)c1ccc(C(=O)Nc2ccc(NC(=O)c3ccco3)cc2)cc1	i	i	i	i	nt
O=C1S/C(=C\C=C\c2ccco2)C(=O)N1c1ccc(O)cc1	i	i	i	i	nt
COc1ccc([N+](=O)[O-])cc1N1C(=O)c2cccnc2C1=O	i	i	i	i	nt
CN(Cc1ccc(-n2cccn2)cc1)Cc1cn(C)nc1-c1ccccc1F	i	i	i	i	nt
